Screening results from PubChem BioAssay.
FLuc modulator: firefly luciferase modulation, counter-screen for miR-21 project | P08659 | purified FLuc, Km substrates, luminescence inhibition | Potency, µM (series often up to 57.5 µM), for the others: at the highest dose activity change, negative = inhibition, hits mostly inhibitors | 360,000 tested, 6.9% active;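 also: plate controls were vehicle for no effect and reference inhibitor for full effect; nearly all actives have a fitted effect of over 55% in size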
Target sequence (P08659 whole entry, looked up): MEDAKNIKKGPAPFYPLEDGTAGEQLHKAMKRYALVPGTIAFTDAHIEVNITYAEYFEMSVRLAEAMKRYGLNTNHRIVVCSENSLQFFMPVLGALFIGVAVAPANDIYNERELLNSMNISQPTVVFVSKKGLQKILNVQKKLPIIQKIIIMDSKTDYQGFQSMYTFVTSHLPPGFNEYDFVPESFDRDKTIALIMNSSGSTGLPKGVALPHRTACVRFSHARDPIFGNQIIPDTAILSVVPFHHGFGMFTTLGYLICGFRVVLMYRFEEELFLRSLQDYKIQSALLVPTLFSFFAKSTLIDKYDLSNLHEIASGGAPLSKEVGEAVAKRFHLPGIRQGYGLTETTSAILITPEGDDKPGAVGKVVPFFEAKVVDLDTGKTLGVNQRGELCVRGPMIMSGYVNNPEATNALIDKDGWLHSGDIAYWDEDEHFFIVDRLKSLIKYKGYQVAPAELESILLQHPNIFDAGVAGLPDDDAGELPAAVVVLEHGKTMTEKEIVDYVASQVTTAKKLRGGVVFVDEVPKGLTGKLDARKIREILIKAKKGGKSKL
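Purified P. pyralis luciferase (10nM final) with 10uM D-luciferin and 10uM ATP (Km levels) in 50mM Tris acetate pH 7.5, 10mM Mg acetate, 0.01% Tween-20, 0.05% BSA; qHTS 6-point titration, ~60 µM downward; luminescence read.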
NPC1 prom act: activators of NPC1 promoter | Huh7 NPC1 promoter luciferase reporter, 24 h | Potency, µM (top dose mostly 9.22 µM), inactives show at the top dose activation, usual class: activators | 320,000 tested, 2.4% active | AID 485313; also: % of control where 0% means no effect; nearly all actives have a fitted effect of over 60% in size
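Compounds in DMSO were transferred onto Huh7 NPC1-luciferase reporter cells pre-incubated 2 h; after 24 h at 37 °C, Amplite reagent was dispensed and luminescence recorded 10 min later.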
Rab9 promoter act: activators of Rab9 promoter. Huh7 Rab9 promoter-luciferase reporter, luminescence, 24 h. Potency, µM (top dose mostly 9.22 µM), without a hit: at the top dose activation, negative = inhibition, most hits filed as activators. 320,000 tested, 2.8% active. AID 485297; also: % of control where 0% means no effect; nearly all actives have a fitted effect of over 60% in size
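Using Huh7 cells stably transfected with Rab9 promoter–luciferase, compounds were incubated 24 h at 37 °C, 5% CO2; luciferase luminescence was read 10 min after reagent addition.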
ELG1 genotox: induces genotoxicity in HEK293T cells with luciferase-tagged ELG1; HEK293T ELG1-luciferase reporter, luminescence, 16 h; Potency, µM (highest dose often 46 µM), inactives show at the top dose activity change, positive = activation, actives largely listed as activators; 330,000 tested, 1.3% active; also: % of control where 0% means no effect; nearly all actives have a fitted effect of over 60% in size
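HEK293T cells expressing luciferase-tagged ELG1 were exposed to compound or DMSO vehicle for 16 hr at 37 °C and 5% CO2. Luciferase activity was then measured with ONE-Glo after 30 min at room temperature.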
SMN2 splice up: SMN2 splice variant enhancement; HEK293 SMN2-luciferase splicing reporter, luminescence, 30-36 h; Potency, µM (top dose mostly 46.1 µM), inactives show at the highest dose activity change, positive = activation, actives largely listed as activators; 210,000 tested, 2.8% active; also: % of control where 0% means no effect; nearly all actives have a fitted effect of over 55% in size
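HEK293 cells carry an SMN2 minigene-luciferase reporter in which exon 7 inclusion puts luciferase in frame. Cells were seeded at 2000 cells/well, attached for 10-12 hours, then exposed to compounds for 30-36 hours at 37C before ONE-Glo luminescence.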
Luc counter: counter-screen: inhibitors of Kinase-Glo firefly luciferase; Kinase-Glo luciferase, ATP luminescence, 8 min; Potency, µM (doses to about 38.3 µM), for inactives: at the highest dose activity change, negative = inhibition, actives largely listed as inhibitors; 200,000 tested, 0.28% active; AID 1379; also: % is scaled to controls: 0 for no effect and ±100 for the full control effect; nearly all actives have a fitted effect of over 60% in size
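Recombinant Kinase-Glo luciferase, 10 uM ATP (linear range), luciferin; imidazole pH 7.2 / KCl / MgCl2 / Tween / BSA buffer; 8 min RT; luminescence.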
Starred values were filed as active, the others as inactive. A selection: hits, their analogues and other compounds. The true share with any hit is near 7.5%. Calls follow the shape of the dose curve; as a rule, active = well fitted curve in the direction sought with a large enough effect; inconclusive = small, poorly fitted or top-dose-only effect, or another doubt; inactive = no such curve, though single readings can be large; an effect the other way counts as inactive or inconclusive. Potency is read from the fitted curve at half-maximal effect.

How did Cc1cc(C)nc(NC(=O)/C=C/c2cccs2)c1 do in these assays?
FLuc modulator: 13µM*; NPC1 prom act: inconclusive; Rab9 promoter act: 3.5µM*; ELG1 genotox: inconclusive

Results for CC1CCN(C(=O)c2cc(-c3cccc(Cl)c3)on2)CC1 ?
FLuc modulator: 24µM*; SMN2 splice up: inconclusive

How did O=C(Nc1ncc([N+](=O)[O-])s1)c1ccc2c(c1)OCO2 do in these assays?
FLuc modulator: 0.11µM*; NPC1 prom act: 3.2µM*; Rab9 promoter act: 1.3µM*; ELG1 genotox: inconclusive

Results for Cc1ccnc(SCc2cn3c(C)cc(C)nc3n2)n1 ?
FLuc modulator: 0%; NPC1 prom act: -2%; Rab9 promoter act: -2%; ELG1 genotox: 6%; SMN2 splice up: 23%; Luc counter: 2%

How did COc1ccc(C(=O)Nn2cnc3scc(-c4cccs4)c3c2=O)c(O)c1 do in these assays?
FLuc modulator: 15µM*; NPC1 prom act: 2.8µM*; Rab9 promoter act: 2.5µM*; ELG1 genotox: 7.3µM*; SMN2 splice up: 13µM*; Luc counter: 1%

Results for Cc1nc2ccc(-c3nc4ccccc4o3)cc2[nH]1 ?
FLuc modulator: 2.4µM*; NPC1 prom act: 0.71µM*; Rab9 promoter act: 0.45µM*; ELG1 genotox: inconclusive; SMN2 splice up: inconclusive; Luc counter: -12%

What do the screens show for `CCc1nnc(NC(=O)/C=C/c2cccs2)s1`?
FLuc modulator: -16%; NPC1 prom act: inconclusive; Rab9 promoter act: 3.5µM*; ELG1 genotox: 23µM*; SMN2 splice up: inconclusive; Luc counter: 1%

How did S=C(NCc1ccco1)Nc1ccc(Cl)cn1 do in these assays?
FLuc modulator: -10%; NPC1 prom act: -3%; Rab9 promoter act: 0%; ELG1 genotox: -1%

How did CC(=O)Nc1ccc(OCc2ccc3c(c2)OCO3)cc1 do in these assays?
FLuc modulator: 17µM*; NPC1 prom act: 0.63µM*; Rab9 promoter act: 1.6µM*; ELG1 genotox: inconclusive

What do the screens show for `O=[N+]([O-])c1cc(C2Nc3cccc4cccc(c34)N2)ccc1Cl`?
FLuc modulator: 2%; NPC1 prom act: inconclusive; Rab9 promoter act: 28%; ELG1 genotox: 3%; SMN2 splice up: -1%; Luc counter: 0%

Results for COc1ccc(NC(=O)Nc2cc(NC(=O)Nc3ccc(OC)cc3)c(C)nc2C)cc1 ?
FLuc modulator: 0%; NPC1 prom act: -2%; Rab9 promoter act: -5%; ELG1 genotox: 2%; SMN2 splice up: 20%; Luc counter: 1%

What do the screens show for `O=c1c2c(nc3cc(-c4cccc(Cl)c4)[nH]n13)CCC2`?
FLuc modulator: 4.8µM*; NPC1 prom act: 2µM*; Rab9 promoter act: 1.6µM*; ELG1 genotox: 2.3µM*; SMN2 splice up: 8.9µM*; Luc counter: -15%

Results for O=C(N/N=C/c1nn(-c2ccccc2)cc1-c1ccccc1)c1ccncc1 ?
FLuc modulator: 9.5µM*; NPC1 prom act: 2%; Rab9 promoter act: -2%; ELG1 genotox: -1%; SMN2 splice up: inconclusive; Luc counter: -2%

Results for Cc1ccc2nc(-c3ccccc3)cc(C(=O)Nc3cccnc3)c2c1 ?
NPC1 prom act: 0%; Rab9 promoter act: -2%; ELG1 genotox: -3%

How did CCN(CC)C(=O)CSc1nc(-c2ccccc2)cc(-c2ccc(OC)cc2)c1C#N do in these assays?
FLuc modulator: 17µM*; SMN2 splice up: -9%

How did O=C(N/N=C\c1cccc(Cl)c1)c1ccc(Cn2cccn2)o1 do in these assays?
FLuc modulator: 12µM*; NPC1 prom act: -3%; Rab9 promoter act: -2%; ELG1 genotox: 1%; SMN2 splice up: 3%; Luc counter: 0%

Results for Cc1ccc(C(=O)N/N=C\c2ccc3c(c2)OCO3)cn1 ?
FLuc modulator: 17µM*; NPC1 prom act: 1%; Rab9 promoter act: 3%; ELG1 genotox: 6%

How did CCCOP(=O)(c1ccc(N(C)C)cc1)C(O)c1ccc(Br)cc1 (stereo not drawn) do in these assays?
FLuc modulator: 3%; NPC1 prom act: 0%; Rab9 promoter act: -7%; ELG1 genotox: 0%

What do the screens show for `Cc1ccc2nc(NC(=O)Cc3cccs3)sc2c1`?
FLuc modulator: 8.5µM*; NPC1 prom act: 2.2µM*; Rab9 promoter act: inconclusive; ELG1 genotox: inconclusive; SMN2 splice up: inconclusive; Luc counter: -4%

What do the screens show for `COc1ccc(-n2nc(C(=O)NCC(=O)N3CCN(c4ccc(F)cc4)CC3)c3ccccc3c2=O)c(OC)c1`?
FLuc modulator: 1.7µM*; NPC1 prom act: 17%; Rab9 promoter act: 22%; ELG1 genotox: 13%

Results for O=C(CC1NCCNC1=O)Nc1ccc(F)c(Cl)c1 (stereo not drawn) ?
FLuc modulator: -3%; SMN2 splice up: 6%

Results for Cc1ccc(NC(=O)c2ccc(C(=O)c3ccccc3)cc2)nc1 ?
FLuc modulator: 19µM*; NPC1 prom act: 30%; Rab9 promoter act: 28%; ELG1 genotox: inconclusive

Results for COc1ccc(-c2noc(CSc3nc4ccccc4[nH]3)n2)cc1 ?
FLuc modulator: 2%; SMN2 splice up: 0%

How did COc1ccc(-c2cc(C(=O)NCc3cccnc3)no2)cc1OC do in these assays?
FLuc modulator: -13%; NPC1 prom act: -1%; Rab9 promoter act: 0%; ELG1 genotox: 9%; SMN2 splice up: 8%; Luc counter: -8%

How did Cc1ccc2nc(NC(=O)CSCC(=O)Nc3cc(C)on3)sc2c1 do in these assays?
FLuc modulator: inconclusive; NPC1 prom act: inconclusive; Rab9 promoter act: 2.5µM*; ELG1 genotox: inconclusive

Results for CN(C)S(=O)(=O)c1cccc(C(=O)Nc2ccc(Cl)cn2)c1 ?
FLuc modulator: 13µM*; NPC1 prom act: inconclusive; Rab9 promoter act: inconclusive; ELG1 genotox: inconclusive; SMN2 splice up: 6%; Luc counter: -3%

What do the screens show for `Cc1occc1C(=O)Nc1cccc([N+](=O)[O-])c1C`?
FLuc modulator: -3%; NPC1 prom act: -3%; Rab9 promoter act: 13%; ELG1 genotox: 0%

Results for COC(=O)c1ccc(C(NC(=O)OCc2ccccc2)/C(=C/[C@@H](C)C(=O)NC2CCCCC2)c2cccnc2)cc1 (stereo partly drawn) ?
SMN2 splice up: -5%; Luc counter: -1%

What do the screens show for `O=C1NCCC/C1=N/Nc1ccc(F)cc1`?
FLuc modulator: -5%; NPC1 prom act: -1%; Rab9 promoter act: -1%; ELG1 genotox: inconclusive; SMN2 splice up: 8%; Luc counter: -9%
